Here are results for 18 molecules from PubChem BioAssay (Tox21).

A short description of assay [1]: qHTS assay to identify small molecule antagonists of the glucocorticoid receptor (GR) signaling pathway - cell viability counter screen (AID 720693). Note: nearly all actives have a fitted effect of over 55% in size. Note: potency is the fitted concentration of half-maximal effect. A general note: In qHTS, concentration-response curves come from the screen itself.
Assay [2] can be described thus: qHTS assay for identifying genotoxic compounds that show differential cytotoxicity against isogenic chicken DT40 cell lines with known DNA damage response pathways - wild type cell line (AID 743012). Note: nearly all actives have a fitted effect of over 60% in size. Note: potency is the fitted concentration of half-maximal effect. Summed up: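 Viability of DNA repair-proficient chicken DT40 cells was assessed by CellTiter-Glo luminescence following 40 h compound exposure at 37 C/5% CO2.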
A short description of assay [3]: qHTS assay for identifying genotoxic compounds that show differential cytotoxicity against isogenic chicken DT40 cell lines with known DNA damage response pathways - Rev3 mutant cell line (AID 743014). Note: nearly all actives have a fitted effect of over 55% in size. Note: potency is the fitted concentration of half-maximal effect.
Assay [4] in a line: qHTS assay for identifying genotoxic compounds that show differential cytotoxicity against isogenic chicken DT40 cell lines with known DNA damage response pathways - Rad54/Ku70 mutant cell line (AID 743015). Note: nearly all actives have a fitted effect of over 60% in size. Note: potency is the fitted concentration of half-maximal effect.
The nature of assay [5]: qHTS assay to identify small molecule antagonists of the androgen receptor (AR) signaling pathway - cell viability counter screen (AID 743033; note: nearly all actives have a fitted effect of over 45% in size; note: potency is the fitted concentration of half-maximal effect).
Assay [6] in a line: qHTS assay to identify small molecule antagonists of the androgen receptor (AR) signaling pathway using the MDA cell line - cell viability counter screen (AID 743041; note: nearly all actives have a fitted effect of over 45% in size; note: potency is the fitted concentration of half-maximal effect). In a few lines:
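Using the breast carcinoma line MDA-kb2 AR-luc, test chemicals were co-incubated with R1881 for 16 h; CellTiter-Fluor reagent, added at 15.5 h, provided a fluorescence measure of live cells.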

A short description of assay [7]: qHTS assay to identify small molecule antagonists of the thyroid receptor (TR) signaling pathway - cell viability counter screen (AID 743064). Note: nearly all actives have a fitted effect of over 50% in size. Note: potency is the fitted concentration of half-maximal effect. Summed up: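 Same-well viability check: GH3.TRE-Luc cells stimulated with 1 nM T3 alongside test compound for 23.5 h, followed by CellTiter-Fluor fluorescence.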
The nature of assay [8]: qHTS assay to identify small molecule antagonists of the estrogen receptor alpha (ER-alpha) signaling pathway - cell viability counter screen (AID 743074; calls by dose curve; note: nearly all actives have a fitted effect of over 45% in size).
In assay [9] the target is Estrogen receptor (Homo sapiens) (UniProt P03372). The assay is described as follows: qHTS assay to identify small molecule agonists of the estrogen receptor alpha (ER-alpha) signaling pathway (AID 743075; calls by dose curve).
Estrogen receptor (Homo sapiens), sequence (P03372 whole entry, looked up): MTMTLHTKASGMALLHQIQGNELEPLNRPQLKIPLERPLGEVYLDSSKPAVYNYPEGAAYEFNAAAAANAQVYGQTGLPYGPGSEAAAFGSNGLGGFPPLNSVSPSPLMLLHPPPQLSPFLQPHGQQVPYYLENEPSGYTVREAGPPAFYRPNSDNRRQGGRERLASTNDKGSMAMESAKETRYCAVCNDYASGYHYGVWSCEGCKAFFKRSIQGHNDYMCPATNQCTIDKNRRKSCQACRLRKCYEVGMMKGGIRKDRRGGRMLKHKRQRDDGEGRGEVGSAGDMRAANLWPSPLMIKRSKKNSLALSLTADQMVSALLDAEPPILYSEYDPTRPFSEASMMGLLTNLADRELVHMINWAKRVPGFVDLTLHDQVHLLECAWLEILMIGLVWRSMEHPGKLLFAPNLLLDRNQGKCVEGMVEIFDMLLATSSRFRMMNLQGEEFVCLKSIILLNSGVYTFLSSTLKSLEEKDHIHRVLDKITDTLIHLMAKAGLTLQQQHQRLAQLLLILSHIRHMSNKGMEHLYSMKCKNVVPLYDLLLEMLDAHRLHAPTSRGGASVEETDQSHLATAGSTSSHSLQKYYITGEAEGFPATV
For assay [10] the target is unchanged. The assay is described as follows: qHTS assay to identify small molecule agonists of the estrogen receptor alpha (ER-alpha) signaling pathway using the BG1 cell line (AID 743079). Note: nearly all actives have a fitted effect of over 20% in size. Note: potency is the fitted concentration of half-maximal effect.
A short description of assay [11]: qHTS assay to identify small molecule antagonists of the estrogen receptor alpha (ER-alpha) signaling pathway using the BG1 cell line (AID 743080; calls by dose curve;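 note: BG1 cells stimulated with 17beta-estradiol alongside compound; series mostly up to about 70 µM; nearly all actives have a fitted effect of over 25% in size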). In a few lines: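 Seeding, 24 h rest, compound transfer from DMSO, 17beta-estradiol addition, 21.5 h incubation, CellTiter-Fluor (30 min, 37 C), then ONE-Glo (30 min, room temperature): this sequence was run on BG1-Luc-4E2 reporter cells.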

The target of another assay is Aromatase (Homo sapiens) (UniProt P11511). The assay is described as follows: qHTS assay to identify aromatase inhibitors (AID 743083). Note: nearly all actives have a fitted effect of over 55% in size. Note: potency is the fitted concentration of half-maximal effect.
Aromatase (Homo sapiens), sequence (P11511 whole entry, looked up): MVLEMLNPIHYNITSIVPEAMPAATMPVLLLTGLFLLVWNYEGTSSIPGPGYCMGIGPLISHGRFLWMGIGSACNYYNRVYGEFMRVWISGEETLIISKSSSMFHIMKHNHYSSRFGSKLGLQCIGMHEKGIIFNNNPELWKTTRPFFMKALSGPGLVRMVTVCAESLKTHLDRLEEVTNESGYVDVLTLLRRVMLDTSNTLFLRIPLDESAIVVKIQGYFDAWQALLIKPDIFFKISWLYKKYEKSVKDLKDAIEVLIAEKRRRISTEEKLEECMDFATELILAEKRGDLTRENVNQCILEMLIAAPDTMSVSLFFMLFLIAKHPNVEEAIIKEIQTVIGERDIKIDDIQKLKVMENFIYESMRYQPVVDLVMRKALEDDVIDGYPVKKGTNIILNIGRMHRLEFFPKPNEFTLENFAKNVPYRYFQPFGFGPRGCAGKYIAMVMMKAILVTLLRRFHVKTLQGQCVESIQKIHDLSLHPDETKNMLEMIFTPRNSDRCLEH
The subject of assay [12] is thyroid hormone receptor (rat, GH3 cells). The experiment in a line: qHTS assay to identify small molecule agonists of the thyroid receptor (TR) signaling pathway (AID 743066; calls by dose curve).
Assay [13] is described as follows: qHTS assay to identify small molecule antagonists of the thyroid receptor (TR) signaling pathway (AID 743065). Note: nearly all actives have a fitted effect of over 55% in size. Note: potency is the fitted concentration of half-maximal effect. Summed up: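 Antagonism measured as loss of luciferase signal in GH3 cells stably carrying a TRE-luciferase reporter, co-treated with compound and T3 (1 nM final) for 23.5 h at 37 C. Viability was read in the same well by CellTiter-Fluor.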
The target in assay [14] is Estrogen receptor (Homo sapiens) (UniProt P03372). The experiment in a line: qHTS assay to identify small molecule antagonists of the estrogen receptor alpha (ER-alpha) signaling pathway (AID 743069; active = well fitted curve in the direction sought with a large enough effect in the signal ratio in the repeat runs, not every such curve was filed as active; inconclusive = weak or mixed curves, or effect the other way; inactive = no such curve, though single readings can be large or run the other way; the % refers to the signal ratio; note: potency is the fitted concentration of half-maximal effect). Summed up: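 Fluorescence intensity from a beta-lactamase FRET substrate served as the read-out. Cells: HEK293 with stably integrated ER-alpha-UAS-bla reporter. Agonist 17beta-estradiol was co-added with compounds; incubation 18 hr at 37C, substrate 2 hr at room temperature.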

A short description of assay [15]: qHTS assay to identify small molecule antagonists of the estrogen receptor alpha (ER-alpha) signaling pathway using the BG1 cell line - cell viability counter screen (AID 743081).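 Note: compound given together with 17beta-estradiol as the ER stimulus; nearly all actives have a fitted effect of over 45% in size.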 Note: potency is the fitted concentration of half-maximal effect.

Each structure is given as a SMILES string. Several values for one entry are separate records, joined by “and”; a condition that tells them apart may be missing. Equal entries are not always repeated. Activity calls are given as the source filed them. Unless noted, calls come from the whole dose curve; as a rule, active = well fitted curve in the direction sought with a large enough effect in the repeat runs; inconclusive = weak or mixed curves; inactive = no such curve, though single readings can be large; an effect the other way counts as inactive or inconclusive.

Turning to `CC(=O)c1ccc2c(c1)N(CCCN1CCC(CCO)CC1)c1ccccc1S2`, the Potency entry in assay [1], in assay [5], in assay [6], in assay [8], in assay [9] and in assay [10] was “inactive” throughout. Further, the Potency entry (in assay [11]; with Aromatase (Homo sapiens)) was “inactive” each time. Further, the Potency in assay [2] was 12.7 µM (active); in [3], 12.7 µM (active); in [4], 11.4 µM (active); in assay [7] it was 10.1 µM (active).

Turning to `COc1cc2c(cc1OC)C(C(C(=O)N(CCc1ccc(OC)c(OC)c1OC)CCc1ccc(OC)c(OC)c1OC)c1ccccc1)=NCC2` (stereo not drawn), the Potency entry (in assay [1]; in assay [5]; in assay [6]; in assay [12]; in [8]; in the assay with Aromatase (Homo sapiens)) was “inactive” throughout. Besides, the Potency in [2] was 6.68 µM (active); in assay [3] it was 10.6 µM (active); in [4] it was 11.9 µM (active).

For the molecule `CCOc1ccc(N=Nc2ccc(/C=C/c3ccc(N=Nc4ccc(OCC)cc4)cc3S(=O)(=O)O)c(S(=O)(=O)O)c2)cc1`, the Potency entry in assay [1], in assay [2], in [3], in assay [4], in [5] and in [12] was “inactive” throughout. Besides, the Potency entry (in assay [8]; with Aromatase (Homo sapiens)) was “inactive” in each case. In addition, the Potency is 53.6 µM (active) in assay [6] and 47.8 µM (active) in assay [13].

Consider `O=C1CCC(=O)O1`, for which the Potency result in assay [1], in assay [2], in assay [3], in [4], in assay [5] and in [6] was “inactive” throughout. Also, the Potency entry in assay [7], in [12], in assay [14], in assay [8], in assay [9] and in assay [10] was “inactive” each time. Further, the Potency entry (in assay [11]; in assay [15]; with Aromatase (Homo sapiens)) was “inactive” each time.

For the molecule `O=C(O)CC(=O)C(=O)O`, the Potency entry in [1], in assay [2], in [3], in assay [4], in [5] and in [6] was “inactive” in each case. Moreover, the Potency entry (in assay [7]; in [8]; in assay [15]; with Aromatase (Homo sapiens)) was “inactive” each time.

Turning to `C=CC(=O)OCCOCCOCCOCCOC(=O)C=C`, the Potency was 49.2 µM (active) and 48.5 µM (active) in [1]; 13.8 µM (active) and 12.1 µM (active) in assay [2]; 8.68 µM (active) and 6.06 µM (active) in assay [3]; 12.3 µM (active) and 9.6 µM (active) in assay [4]; 24.7 µM (active) in [5]; 30.4 µM (active) in assay [6]. In addition, the Potency in [14] was 62 µM [inconclusive] (active) and 61.1 µM [inconclusive] (active); in assay [15] it was 61.4 µM (active); in the assay with Aromatase (Homo sapiens), 15.4 µM (active) and 17.1 µM (active). Further, the Potency entry in [12], in [8] and in [9] was “inactive” each time.

Take `CC/C=C\CCOC(=O)CC`: the Potency result in assay [1], in assay [2], in assay [3], in [4], in [5] and in assay [6] was “inactive” in each case. For the same molecule, the Potency entry (in assay [7]; in [12]; in assay [8]; in assay [15]; with Aromatase (Homo sapiens)) was “inactive” throughout.

As to `COc1cc(Cl)ccc1Oc1ccc(Cl)cc1Cl`, the Potency entry in [1], in assay [2], in [3], in [4], in assay [5] and in assay [6] was “inactive” each time. Further, the Potency result (in assay [12]; in [8]; in assay [9]; in [10]; in assay [15]; in the assay with Aromatase (Homo sapiens)) was “inactive” each time.

As for `CC(C)(C)Cl`, the Potency result in [1], in [2], in assay [3], in [4], in assay [5] and in assay [6] was “inactive” each time. The Potency result in assay [13], in assay [12], in assay [14], in assay [9], in assay [11] and in [15] was “inactive” throughout. Further, in the assay with Aromatase (Homo sapiens), the Potency entry was “inactive”. The Potency in assay [10] is 64.4 µM (active).

Consider `NCC(=O)O`, for which the Potency result in [1], in assay [2], in [3], in assay [4], in assay [5] and in [6] was “inactive” in each case. In addition, the Potency entry in assay [7], in assay [12], in assay [14], in [9], in [10] and in assay [11] was “inactive” throughout. The Potency entry (in [15]; with Aromatase (Homo sapiens)) was “inactive” in each case.

Take `O=C(Cl)c1cc(C(=O)Cl)cc(C(=O)Cl)c1`: the Potency entry in assay [1], in [5], in assay [6], in [12], in [14] and in assay [8] was “inactive” in each case. Further, the Potency result in [9], in assay [10], in assay [11] and in assay [15] was “inactive” in each case. Moreover, the figures for the Potency in [2], in [3] and in assay [4] were 19.3 µM (active), 27.3 µM (active) and 19.3 µM (active), respectively.

As for `C=CCOc1ccccc1OCC(O)CNC(C)C` (stereo not drawn), the Potency result in [1], in [2], in [3], in assay [4], in assay [5] and in assay [6] was “inactive” in each case. Moreover, the Potency result in assay [13], in [12], in [14], in assay [8], in assay [9] and in assay [10] was “inactive” each time. Moreover, the Potency result (in assay [11]; in the assay with Aromatase (Homo sapiens)) was “inactive” in each case.

On to `Cc1c(N)cccc1[N+](=O)[O-]`, for which the Potency result in assay [1], in assay [2], in assay [3], in [4], in assay [5] and in [6] was “inactive” in each case. The Potency entry in assay [13], in assay [12], in [8], in [9], in [11] and in assay [15] was “inactive” in each case.

As to `O=[N+]([O-])c1cccc(S(=O)(=O)O)c1`, the Potency entry in assay [1], in assay [2], in assay [3], in assay [4], in assay [5] and in [6] was “inactive” throughout. For the same molecule, the Potency result (in assay [13]; in assay [12]; in [8]; in assay [15]; with Aromatase (Homo sapiens)) was “inactive” in each case.

Turning to `Brc1c2ccccc2cc2ccccc12`, the Potency entry in [1], in assay [2], in [3], in assay [4], in assay [5] and in assay [6] was “inactive” in each case. Also, the Potency result in [7], in assay [12], in [8] and in assay [15] was “inactive” in each case. The Potency in assay [10] was 30.9 µM (active).

In the case of `C[C@H](CCC(=O)O)[C@H]1CC[C@H]2[C@@H]3CC[C@@H]4C[C@H](O)CC[C@]4(C)[C@H]3C[C@H](O)[C@]12C`, the Potency result in assay [1], in [2], in [3], in assay [4], in assay [5] and in [6] was “inactive” in each case. Besides, the Potency entry in assay [12], in [14], in assay [8], in [9], in assay [10] and in [11] was “inactive” throughout. Moreover, the Potency entry (in assay [15]; with Aromatase (Homo sapiens)) was “inactive” throughout.

Regarding `Clc1ccc2c(c1)CCc1cccnc1C2=C1CCNCC1`, the Potency entry in assay [1], in assay [5], in [6], in [9] and in [15] was “inactive” throughout. In addition, the Potency in [2] was 5.31 µM (active); in assay [3] it was 7.5 µM (active); in [4] it was 8.41 µM (active); in [7] it was 10.6 µM (active); in assay [13], 9.44 µM (active).

As for `CCOC(=O)c1cccnc1`, the Potency entry in assay [1], in assay [2], in assay [3], in [4], in [5] and in assay [6] was “inactive” each time. Moreover, the Potency entry in [13], in assay [12], in assay [8], in [9], in assay [10] and in [11] was “inactive” throughout. The Potency entry (in assay [15]; in the assay with Aromatase (Homo sapiens)) was “inactive” each time.
